A short description of test [1]: compounds binding Alexa647 anti-His antibody – biochemical, small-molecule microarray, 635 nm fluorescence, artefact control for SMM control protein annotation, primary screen (AID 1128).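 Further: score merges feature fluorescence with signal-to-noise for each printed compound spot.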 Particulars: higher = more signal.
Test [2] concerns Human papillomavirus type 1a E7 protein (residues 1-88). The test is described as follows: HPV1a E7 small-molecule binders, primary screen, biochemical, small-molecule microarray, residues 1-88, 635 nm (AID 1129). The conditions noted are these: small-molecule microarray binding, fluorescence 635 nm; higher = more signal.
The target in test [3] is Focal adhesion kinase 1 (Homo sapiens) (UniProt Q05397). In words: PTK2 protein binding on printed compound slides – biochemical, small-molecule microarray, 635/667 nm fluorescence, BSA, DTT, primary screen (AID 1130).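 Further: composite of spot emission at 667 nm and signal to noise over triplicate slides.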 The conditions noted are these: 635 nm fluorescence, higher = more signal.
Test [4] relates to Fibrinogen (Alexa647-labelled). In words: Alexa647-fibrinogen binding to printed small molecules – biochemical, small-molecule microarray, 635/667 nm fluorescence, artefact control for SMM control-protein annotation, profiling panel (AID 1131).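 Further: z-score merges 667 nm fluorescence with per-spot signal-to-noise over triplicate slides.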 Particulars: fibrinogen-A647 binding fluorescence, higher = more signal.
Test [5] deals with Follistatin (Homo sapiens) (UniProt P19883). The test is described as follows: FST protein binding to printed compounds – biochemical, small-molecule microarray, 635/667 nm fluorescence, primary screen (AID 1132). Particulars: 635 nm fluorescence, higher = more signal.
Test [6] deals with Fibroblast growth factor 2 (Homo sapiens) (UniProt P09038). In words: basic fibroblast growth factor binding to printed compounds – biochemical, small-molecule microarray, 635/667 nm fluorescence, primary screen (AID 1133). The conditions noted are these: FGF2, fluorescence 635/667, higher = more signal.
Test [7] is described as follows: JC-1 mitochondrial potential readout, lung cancer cells – cell-based, A549, JC-1 fluorescence, basal, 24 h, 100 nL, profiling panel (AID 1138).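 Further: A549 lung adenocarcinoma cells under basal conditions with no added stimulus; test concentration not given here.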 The conditions noted are these: higher = more signal.
In another test the test system is Lefty1. In words: Lefty1 protein binding to printed compounds – biochemical, small-molecule microarray, 635/667 nm fluorescence, primary screen (AID 1139). Particulars: fluorescence 635/667, higher = more signal.
For test [8], the system named is wheat germ agglutinin (Triticum aestivum), Alexa647-labelled. The test is described as follows: Alexa647-WGA lectin binding to printed small molecules – biochemical, small-molecule microarray, 635/667 nm fluorescence, artefact control for SMM control-protein annotation, profiling panel (AID 1140).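 Further: score merges 667 nm feature emission with signal to noise over triplicate slides.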 The conditions noted are these: WGA-A647 binding, 635 nm fluorescence, higher = more signal.

For test [9], the target named is Luciferin 4-monooxygenase (Photinus pyralis) (UniProt P08659). In words: inhibition of purified Photinus pyralis luciferase – biochemical, luminescence, purified enzyme, 2006 set, primary screen (AID 1141).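 Further: cell-free assay with purified firefly luciferase at 100 ng per well in PBS; test concentration not given here.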 Particulars: purified firefly luciferase, SteadyGlo luminescence, 30 min; higher = more signal, called active from +8 up or from −8 down.
For test [10], the system named is Wnt5a (protein binding on small-molecule microarray). In words: small molecules binding Wnt5a protein – biophysical, small-molecule microarray, 635/667 nm fluorescence, primary screen (AID 1142).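 Further: fluorescence read at 667 nm with signal to noise per printed feature.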 Particulars: 635 nm fluorescence, higher = more signal.
The nature of test [11]: ATP-based viability of Huh7 replicon cells – cell-based, CellTiter-Glo luminescence, basal, 48 h, cytotoxicity control for HCV replication inhibitor project, primary screen (AID 1143).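 Further: Huh7 hepatoma cells carrying a hepatitis C replication reporter with no stimulus; test concentration not given here.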 The conditions noted are these: higher = more signal, called active from +8 up or from −8 down. A general note: In antiviral work, replicon cells carry a viral genome segment that copies itself.

The nature of test [12]: Pseudomonas biofilm growth suppression – PAO1 strain, BacTiter-Glo luminescence, LB-PBS, primary screen (AID 1144). Particulars: P. aeruginosa PAO1 biofilm, 12 h, higher = more signal.
The nature of test [13]: basal CRE-LacZ reporter activity in PC12 – cell-based, unstimulated, primary screen (AID 1145). Particulars: no forskolin, luminescence, 4.5 h, higher = more signal, called active from +8 up or from −8 down.
The nature of test [14]: forskolin-driven CRE-LacZ activity in PC12 – cell-based, CRE-LacZ reporter, forskolin-stimulated, primary screen (AID 1146).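 Further: PC12 cells with 6xCRE LacZ reporter stimulated by forskolin 10 µM; beta-galactosidase reporter signal reflecting CREB driven transcription.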 Particulars: luminescence, 4.5 h, higher = more signal, called active from +8 up or from −8 down.
The target in test [15] is Streptavidin (Streptomyces avidinii) (UniProt P22629). The test is described as follows: compounds binding control protein streptavidin – biophysical, small-molecule microarray, 635/667 nm fluorescence, artefact control for SMM compound annotation, primary screen (AID 1147).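 Further: signal reflects streptavidin binding to arrayed compounds as a control protein.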 Particulars: higher = more signal.
Test [16] can be described thus: probe aInhba binding on compound microarray – biochemical, small-molecule microarray, 635/667 nm fluorescence, primary screen (AID 1148).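 Further: score merges 667nm spot fluorescence with signal-to-noise for antibody binding to printed compounds.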 Particulars: higher = more signal.
For test [17], the target named is Torsin-1A (Homo sapiens) (UniProt O14656). In words: TOR1A wild-type binding on microarray – cell lysate, small-molecule microarray, lysate, 635/667 nm, primary screen (AID 1149). Particulars: COS7 hTOR1A-WT lysate, 635 nm fluorescence, higher = more signal.
Test [18] shares this target. In words: torsin A mutant lysate binding on microarrays – cell lysate, small-molecule microarray, COS7 lysate, 635/667 nm fluorescence, primary screen (AID 1150).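 Further: score pools 667 nm emission and signal to noise measuring lysate protein binding.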 Particulars: COS7 hTOR1A mutant lysate, 635 nm fluorescence, higher = more signal.
For test [19], the system named is Sonic hedgehog protein (Shh). In words: Sonic hedgehog microarray binding compounds – biochemical, small-molecule microarray, 635/667 nm fluorescence, primary screen (AID 1151).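 Further: Shh protein binding to compounds spotted on small-molecule microarray slides; score combines spot fluorescence intensity with signal-to-noise across triplicate slides.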 The conditions noted are these: 635 nm fluorescence, higher = more signal.

Values joined by “and” are separate entries in the source; they are usually repeats but may differ in a detail not shown here. Identical values can stand only once. More than one record can exist for a structure, and the calls need not agree. Active and inactive are the calls of the source. Unless noted, how the calls were made is not given here.

Streptavidin (Streptomyces avidinii), sequence (P22629 whole entry, looked up): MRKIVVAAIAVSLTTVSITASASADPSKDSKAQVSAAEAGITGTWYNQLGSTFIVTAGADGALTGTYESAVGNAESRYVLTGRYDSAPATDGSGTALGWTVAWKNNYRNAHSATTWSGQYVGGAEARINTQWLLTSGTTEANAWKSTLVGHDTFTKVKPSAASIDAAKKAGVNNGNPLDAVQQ
Luciferin 4-monooxygenase (Photinus pyralis), sequence (P08659 whole entry, looked up): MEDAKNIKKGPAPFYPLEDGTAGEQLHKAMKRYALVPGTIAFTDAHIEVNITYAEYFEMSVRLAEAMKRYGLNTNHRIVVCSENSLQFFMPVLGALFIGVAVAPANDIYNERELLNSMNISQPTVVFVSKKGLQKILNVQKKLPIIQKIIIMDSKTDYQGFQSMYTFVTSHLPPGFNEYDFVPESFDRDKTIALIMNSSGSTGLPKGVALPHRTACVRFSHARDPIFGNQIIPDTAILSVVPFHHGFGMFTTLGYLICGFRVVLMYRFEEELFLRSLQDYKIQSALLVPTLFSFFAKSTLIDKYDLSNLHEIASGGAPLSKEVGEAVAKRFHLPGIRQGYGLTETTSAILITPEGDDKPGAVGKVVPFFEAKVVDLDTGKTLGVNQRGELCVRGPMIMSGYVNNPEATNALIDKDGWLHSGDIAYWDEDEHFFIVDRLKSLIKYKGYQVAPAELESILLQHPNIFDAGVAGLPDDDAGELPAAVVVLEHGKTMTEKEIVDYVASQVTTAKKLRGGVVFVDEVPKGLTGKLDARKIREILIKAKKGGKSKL
Focal adhesion kinase 1 (Homo sapiens), sequence (Q05397 whole entry, looked up): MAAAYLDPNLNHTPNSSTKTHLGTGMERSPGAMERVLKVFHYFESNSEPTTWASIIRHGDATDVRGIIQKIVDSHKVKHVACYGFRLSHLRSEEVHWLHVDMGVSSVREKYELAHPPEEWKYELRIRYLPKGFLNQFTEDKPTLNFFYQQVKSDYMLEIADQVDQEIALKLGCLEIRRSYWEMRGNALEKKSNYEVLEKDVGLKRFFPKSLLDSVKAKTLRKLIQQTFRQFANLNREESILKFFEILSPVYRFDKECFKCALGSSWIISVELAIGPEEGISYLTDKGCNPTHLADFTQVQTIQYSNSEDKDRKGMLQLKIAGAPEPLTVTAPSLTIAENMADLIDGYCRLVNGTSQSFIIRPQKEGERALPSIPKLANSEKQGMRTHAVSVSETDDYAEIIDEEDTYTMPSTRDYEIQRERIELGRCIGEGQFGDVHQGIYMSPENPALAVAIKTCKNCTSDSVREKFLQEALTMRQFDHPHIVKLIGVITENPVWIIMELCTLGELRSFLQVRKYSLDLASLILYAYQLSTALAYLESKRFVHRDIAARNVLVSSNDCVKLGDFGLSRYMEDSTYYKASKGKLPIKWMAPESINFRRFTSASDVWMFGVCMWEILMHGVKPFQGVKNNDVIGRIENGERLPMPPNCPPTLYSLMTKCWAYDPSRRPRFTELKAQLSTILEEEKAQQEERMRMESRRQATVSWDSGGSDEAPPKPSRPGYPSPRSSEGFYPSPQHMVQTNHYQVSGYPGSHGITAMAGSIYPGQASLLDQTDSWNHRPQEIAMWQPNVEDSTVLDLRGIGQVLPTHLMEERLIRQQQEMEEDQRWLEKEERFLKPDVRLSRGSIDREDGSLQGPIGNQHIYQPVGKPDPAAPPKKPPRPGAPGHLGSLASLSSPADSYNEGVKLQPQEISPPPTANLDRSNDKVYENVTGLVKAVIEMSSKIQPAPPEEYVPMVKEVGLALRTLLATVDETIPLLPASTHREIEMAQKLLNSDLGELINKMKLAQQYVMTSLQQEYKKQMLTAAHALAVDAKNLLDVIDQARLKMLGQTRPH
Fibroblast growth factor 2 (Homo sapiens), sequence (P09038 whole entry, looked up): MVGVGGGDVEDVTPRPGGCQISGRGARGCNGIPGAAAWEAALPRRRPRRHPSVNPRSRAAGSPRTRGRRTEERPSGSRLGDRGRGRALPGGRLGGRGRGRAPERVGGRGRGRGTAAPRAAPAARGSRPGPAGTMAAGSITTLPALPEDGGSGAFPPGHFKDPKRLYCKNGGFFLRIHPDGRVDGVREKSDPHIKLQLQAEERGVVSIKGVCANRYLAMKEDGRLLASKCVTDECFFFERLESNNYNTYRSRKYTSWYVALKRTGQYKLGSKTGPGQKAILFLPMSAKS
Torsin-1A (Homo sapiens), sequence (O14656 whole entry, looked up): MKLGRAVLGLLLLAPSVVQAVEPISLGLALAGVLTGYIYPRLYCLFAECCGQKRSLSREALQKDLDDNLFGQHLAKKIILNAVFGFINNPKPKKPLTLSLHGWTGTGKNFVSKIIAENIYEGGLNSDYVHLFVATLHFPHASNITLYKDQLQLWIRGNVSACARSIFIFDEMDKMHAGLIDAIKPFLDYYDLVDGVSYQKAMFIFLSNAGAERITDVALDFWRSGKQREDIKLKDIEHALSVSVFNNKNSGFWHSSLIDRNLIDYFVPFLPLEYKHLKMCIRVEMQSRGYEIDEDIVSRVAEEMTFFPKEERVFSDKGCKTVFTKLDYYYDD
Follistatin (Homo sapiens), sequence (P19883 whole entry, looked up): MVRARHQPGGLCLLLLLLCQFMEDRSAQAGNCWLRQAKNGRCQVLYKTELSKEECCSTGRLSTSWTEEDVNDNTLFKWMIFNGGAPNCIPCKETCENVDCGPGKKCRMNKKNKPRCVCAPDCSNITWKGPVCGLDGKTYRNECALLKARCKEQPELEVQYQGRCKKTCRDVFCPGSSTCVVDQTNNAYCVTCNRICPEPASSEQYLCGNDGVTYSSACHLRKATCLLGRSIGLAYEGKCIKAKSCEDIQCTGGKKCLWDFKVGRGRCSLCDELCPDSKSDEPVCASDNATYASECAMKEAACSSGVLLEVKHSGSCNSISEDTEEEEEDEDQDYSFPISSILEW

For `COC(=O)[C@@]1(Cc2ccccc2)[C@H]2c3cc(C(=O)N(C)C)n(Cc4ccc(C)c(F)c4F)c3C[C@H]2CN1C(=O)c1ccccc1`, the composite z-score in test [1] was 1.95 and 1.06; in test [2], 1.24 and 1.25; in [3], 0.73 and 1.04; in test [4] it was 0.966 and 1.01; in test [5], 0.096 and 1.26; in test [6], -0.824 and -0.149. The composite z-score was -0.587 and 0.642 with Lefty1; 0.899 and 1.03 in [8]; 0.0409 and 1.51 in test [10]; 0.367 and 1.93 in test [15]; 0.122 and 0.787 in [16]; 0.399 and 0.7 with Torsin-1A (Homo sapiens) [17]. In addition, the composite z-score in the test with Torsin-1A (Homo sapiens) [18] is 0.272 and 0.365; in [19], -0.678 and -0.165. The z-score in [7] was -1.17 and -1.14; in [9], -1.27 (inactive) and 0.773 (inactive); in test [11] it was -4.98 (inactive) and -3.53 (inactive); in test [12] it was -0.796 (inactive) and 0.655 (inactive); in test [13], 31.5 (active) and 0.972 (inactive); in test [14] it was 202 (active) and 0.38 (inactive).
For `CCOC(=O)C[C@H]1[C@H](OC(=O)c2ccccc2-c2ccccc2)[C@@H](NC(=O)Cc2ccc(OC)cc2)c2cc(OCCCO)ccc2N1C(=O)Cc1ccc(OC)cc1`, the composite z-score in [1] is -0.109 and -0.161; in test [2] it was 0.8 and -0.925; in test [3] it was 0.14 and -0.217; in test [4], 0.325 and 0.237; in [5], 0.214 and -0.173; in [6], -0.0463 and -0.423. In addition, the composite z-score with Lefty1 is 0.517 and -0.0509; in test [8], 0.484 and -0.261; in [10], 0.18 and 0.0684; in test [15], 0.325 and -0.401; in test [16], 0.0082 and 0.109; with Torsin-1A (Homo sapiens) [17] it was -0.0109 and -0.752. In addition, the composite z-score with Torsin-1A (Homo sapiens) [18] is 0.24 and 0.161; in [19] it was 0.857 and -0.501. Moreover, the z-score is 1.91 and 0.598 in test [7]; -1 (inactive) and 0.591 (inactive) in [9]; -0.093 (inactive) and -0.267 (inactive) in test [11]; 0.0825 (inactive) in test [12]; 0.656 (inactive) and 0.671 (inactive) in test [13]; -1.2 (inactive) and 0.454 (inactive) in [14].
With `C[N+](C)(C)CCCCCCNC(=O)[C@@H]1C[C@@H]2C(=O)N[C@@H](CCCC[N+](C)(C)C)C(=O)N2[C@@H]1c1ccc(O)cc1`, the composite z-score was 0.582 and 1.21 in [1]; -0.694 and 0.212 in test [2]; -0.169 and -0.133 in test [3]; -1.44 and -0.95 in [4]; 1.39 and 1.34 in [5]; 1.47 and 1.44 in [6]. For the same molecule, the composite z-score in the test with Lefty1 was 0.914 and 1.04; in test [8], -0.187 and -0.088; in test [10], 0.107 and -0.0086; in [15], -0.392 and -0.129; in test [16], -0.128 and -0.0375; in the test with Torsin-1A (Homo sapiens) [17] it was 0.854 and -0.609. The composite z-score with Torsin-1A (Homo sapiens) [18] is 0.0983 and -0.498; in test [19] it was 1.61 and 2.12. Moreover, the z-score in test [7] is -0.0687 and -0.662; in test [9], 0.547 (inactive) and 0.58 (inactive); in [11] it was 0.0047 (inactive) and 0.0071 (inactive); in [12], -0.424 (inactive) and -0.439 (inactive); in test [13] it was -0.532 (inactive) and -1.08 (inactive); in test [14], -1.2 (inactive) and 0.128 (inactive).

(Values after PubChem BioAssay.)
